# Experimental data reported in publication PMC4336329 (PLoS ONE, 2015).
# Out of some 310,000 compounds screened, about 14,000 (4.5%) showed an effect of 50% or more. The effect is printed as a negative number. This is one part of a sample in which strong results are shown more often than they occur.
# Target: human ether-à-go-go-related gene (hERG) potassium channel (human, UniProt Q12809)
# Assay: primary screen, population patch clamp on CHO cells stably expressing hERG; higher = less effect of the substance
# 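Note: peak tail current of the secondary pulse compared with the same well before compound.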
# Chain of human ether-à-go-go-related gene (hERG) potassium channel (Q12809 whole entry, looked up): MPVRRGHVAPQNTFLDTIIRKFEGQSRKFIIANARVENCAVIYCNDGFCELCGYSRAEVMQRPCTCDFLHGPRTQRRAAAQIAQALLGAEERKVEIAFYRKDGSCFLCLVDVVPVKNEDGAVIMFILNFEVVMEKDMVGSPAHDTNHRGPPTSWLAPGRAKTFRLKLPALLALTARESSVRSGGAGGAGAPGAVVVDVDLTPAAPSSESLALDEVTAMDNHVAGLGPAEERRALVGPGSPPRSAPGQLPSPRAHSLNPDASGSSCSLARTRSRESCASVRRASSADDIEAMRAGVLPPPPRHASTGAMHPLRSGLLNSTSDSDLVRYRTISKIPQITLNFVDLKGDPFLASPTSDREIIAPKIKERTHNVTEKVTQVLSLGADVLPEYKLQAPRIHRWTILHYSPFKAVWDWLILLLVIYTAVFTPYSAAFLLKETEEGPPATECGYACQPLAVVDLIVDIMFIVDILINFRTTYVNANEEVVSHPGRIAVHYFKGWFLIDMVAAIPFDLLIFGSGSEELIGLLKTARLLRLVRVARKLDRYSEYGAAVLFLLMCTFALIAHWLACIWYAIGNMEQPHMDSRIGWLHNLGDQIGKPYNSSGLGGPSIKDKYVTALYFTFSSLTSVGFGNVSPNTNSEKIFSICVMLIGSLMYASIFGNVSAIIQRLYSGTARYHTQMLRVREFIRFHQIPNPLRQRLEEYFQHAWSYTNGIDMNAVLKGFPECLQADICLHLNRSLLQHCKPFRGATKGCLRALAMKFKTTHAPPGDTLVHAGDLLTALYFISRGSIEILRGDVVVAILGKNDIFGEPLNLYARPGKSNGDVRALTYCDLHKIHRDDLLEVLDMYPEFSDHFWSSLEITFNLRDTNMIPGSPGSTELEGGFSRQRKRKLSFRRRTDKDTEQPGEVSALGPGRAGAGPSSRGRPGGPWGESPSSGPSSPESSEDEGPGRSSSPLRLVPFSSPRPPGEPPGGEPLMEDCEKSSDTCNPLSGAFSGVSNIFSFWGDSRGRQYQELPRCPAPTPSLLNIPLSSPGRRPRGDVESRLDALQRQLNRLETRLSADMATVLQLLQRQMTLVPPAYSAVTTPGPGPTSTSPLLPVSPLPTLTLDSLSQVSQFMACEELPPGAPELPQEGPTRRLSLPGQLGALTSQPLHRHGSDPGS
row,SMILES,"hERG current change (%, negative = inhibition) at 10uM [%]"
1,CC(NC(=O)C(=O)N1CCCCC1)C(c1cccs1)N1CCN(c2ccccc2F)CC1 (stereo not shown),1.73
2,Cc1ccc(S(=O)(=O)Cc2ccc(C(=O)N3CCN(c4cccc(C)c4C)CC3)o2)cc1,-7.95
3,Cc1sc2ncnc(N3CCC(C(=O)Nc4ccc(C#N)c(Cl)c4)CC3)c2c1C,-7.2
4,COc1ccc(C(=O)C2CCCN(Cc3cnc(N4CCCC4)s3)C2)cc1OC (stereo not shown),-44
5,CCC1CCCCN1C(=O)c1ccc(OC2CCN(Cc3ccccn3)CC2)cc1 (stereo not shown),5.27
6,O=C(NC1CCCCC1)C1CCCN(S(=O)(=O)c2cccs2)C1 (stereo not shown),11.3
7,Cc1ccc(Nc2nc(N)nc(CN3CCN(Cc4ccc5c(c4)OCO5)CC3)n2)cc1Cl,-81.2
8,CCOC(=O)C1=C(O)CSC1=Nc1ccc(C)cc1,-4.86
9,O=C(CSc1nc(=O)n(CCCN2CCOCC2)c2c1CCC2)Nc1cccc(F)c1,-37.4
10,COc1cc(C2CC(=O)N3CN(Cc4ccco4)CSC3=C2C#N)ccc1OCc1ccccc1 (stereo not shown),15.1
11,CCC(C)(C)NC(=O)C(c1ccc(OC)cc1)N(C(=O)CCC(=O)Nc1cc(C)on1)c1cccc(OC)c1 (stereo not shown),1.47
12,Cc1ccc(S(=O)(=O)n2[nH]c(=O)c(CCO)c2C)cc1,8.83
13,O=C(NCCCCO)c1ccc2c3c(cccc13)CC2,7.52
14,O=C(O)CSCC(=O)N1CCCN(c2nc3ccc(Cl)cc3s2)CC1,5.89
15,Cc1[nH]n(-c2ccccc2)c(=O)c1/C=N/NC(=O)c1cccc(F)c1,20.1
16,O=S(=O)(CCc1nc2ccccc2o1)c1ccc(Cl)cc1,-7.14
17,CC(Oc1ccc2c3c(c(=O)oc2c1)CCCC3)C(=O)NCC(O)c1ccccc1 (stereo not shown),16.8
18,CC(=O)c1c(N2CCOCC2)nc(=S)n(-c2ccc([N+](=O)[O-])cc2)c1C,-46.2
19,COCCn1c(SCC(=O)Nc2ccccc2OC)nnc1-c1ccco1,-13.6
20,COc1cccc(CN2CCN(C3CSCCSC3)CC2CCO)c1 (stereo not shown),-13
21,CCOc1ccc(C2CC(=O)N(Nc3ccc([N+](=O)[O-])cc3[N+](=O)[O-])C2=O)cc1 (stereo not shown),-51.7
22,Cc1cccn2c(=O)c(/C=C(\C#N)S(=O)(=O)c3ccc(Cl)cc3)c(N3CCC(C(N)=O)CC3)nc12,-77.8

row,SMILES,"hERG current change (%, negative = inhibition) at 10uM [%]"
1,Cc1cc(C)n(C(=O)c2cccc(S(=O)(=O)N3CCCC3)c2)n1,6.46
2,Cc1cccc(OCC(O)Cn2c(=N)n(Cc3ccccc3)c3ccccc32)c1.Cl (stereo not shown),-71
3,O=C(NCCN1CCN(c2ccc([N+](=O)[O-])cc2)CC1)NCc1ccccc1,-67.7
4,CN1CCN(c2ccc(NC(=O)COc3cccc4ccccc34)cc2)CC1,-65.4
5,NC(=O)c1nn(-c2ccccc2)nc1N,0.947
6,CC1CCCN(S(=O)(=O)c2csc(C(N)=O)c2)C1 (stereo not shown),15.2
7,COc1cc2nc(CN3CCN(S(=O)(=O)c4ccc(Cl)cc4)CC3)[nH]c(=O)c2cc1OC,-58.2
8,Cc1cccc(-c2sc(Nc3ccccc3)n[n+]2-c2ccc(F)cc2)c1.[Cl-],21.7
9,COc1ccc(C2C3=C(CC(C)(C)CC3=O)Nc3c2c(=O)[nH]c(=O)n3Cc2ccccc2)cc1 (stereo not shown),8.57
10,COc1ccc(/C=C2\SC(=S)N(CCC(=O)NCCCn3ccnc3)C2=O)cc1,-28.5
11,COCCn1c(SCC(=O)Nc2ccc(N3CCOCC3)cc2)nc2ccccc21,-4.58
12,COc1ccc(/C=N/Nc2nnc(Cc3ccc(OC)c(OC)c3)c(=O)[nH]2)cc1OC,18.9
13,O=c1oc2ccccc2c2c1ncn2CCN1CCOCC1,-8.76
14,CCN(CC)CCN(C(=O)c1ccc(S(=O)(=O)N(C)C2CCCCC2)cc1)c1nc2c(C)cccc2s1.Cl,-13.9
15,Cn1c(CCN2CCCCC2)nc2cc(NC(=O)C3CCCCC3)ccc21,-60.2
16,CC1CCc2sc(C(=O)NN)cc2C1 (stereo not shown),21.1
17,Cc1ccc2[nH]c(=O)c(CN(CCO)C(=O)N(C)C)cc2c1,5.5
18,CC(=O)c1ccc(-n2c(C)c(C(C)=O)c3cc(O)ccc32)cc1,8.94
19,COc1ccccc1CNC(=O)C(=O)NCC1OCCN1C(=O)c1cccs1 (stereo not shown),3.96
20,Cc1nnc(NC(=O)c2ccc(-c3ccc([N+](=O)[O-])cc3)o2)s1,-11.7
21,CC(=O)Nc1ccc(S(=O)(=O)N(C)CC(=O)OCC(=O)N2CCCCC2)cc1,-1.43
